According to PubChem BioAssay (Tox21):
Results filed as inconclusive are left out. A call without a number means that no potency is given here. Activity calls are given as the source filed them. Calls come from the whole dose curve.

assay: qHTS assay to identify small molecule agonists of the progesterone receptor (PR) signaling pathway - cell viability counter screen (AID 1346799); details: PR-UAS-bla HEK293T viability, CellTiter-Glo luminescence, 16 h; series mostly up to 92.4 µM; note: nearly all actives have a fitted effect of over 45% in size
From the text: National Center for Advancing Translational Sciences [NCATS]
NIH Chemical Genomics Center [NCGC]
U.S. Environmental Protection Agency [EPA]
National Institutes of Environmental Health Sciences [NIEHS]
National Toxicology Program [NTP]
U.S. Food and Drug Administration [FDA]
Progesterone receptor (PR), a nuclear hormone receptor, plays an important role in development, metabolic homeostasis and reproduction. It is activated by the steroid hormone progesterone. Endocrine disrupting chemicals (EDCs) and their interactions with steroid hormone receptors like PR causes disruption of normal endocrine function. To identify the compounds that stimulate PR signaling, a PR-UAS-bla GripTite cell line i.e. PR-UAS-bla HEK293T (Invitrogen, Carlsbad, CA, USA) containing a beta-lactamase reporter gene under the control of an UAS response element was used to screen Tox21 10K compound library. The cytotoxicity of the Tox21 compound library against the PR-bla cell line was tested in parallel by measuring the cell viability using CellTiter-Glo assay in the same wells.
Tox21 Assay Protocol Summary:
PR-UAS-bla HEK293T cells were dispensed at 3,000 cells/5 uL of assay medium containing 2% charcoal stripped FBS per well into black wall/clear-bottom 1536-well plates using a Multidrop Combi (ThermoFisher Scientific, Waltham, MA) dispenser. After the assay plates were incubated at a 37C and 5% CO2 for 6 hr, 23 nL of compounds dissolved in DMSO, positive controls or DMSO only was transferred to the assay plate by a Pintool station (Kalypsys, San Diego, CA). The plates were incubated at 37C and 5% CO2 for 16 hr. Then 1 uL of LiveBLAzer B/G FRET substrate was added using a Flying Reagent Dispenser (FRD, Aurora Discovery, San Diego, CA), the plates were incubated at room temperature for 2 hours, and fluorescence intensity was measured by an Envision plate reader (PerkinElmer, Shelton, CT). For cell viability readout that measures cytotoxicity, 4 uL/well of CellTiter-Glo reagent was added into the assay plates using a FRD. After 30 min incubation at room temperature, the luminescence intensity in the plates was measured using a ViewLux (PerkinElmer) plate reader.
Potency is the fitted concentration of half-maximal effect.

Compound	Potency
Cc1cc(O)c(C)c(C)c1O	inactive
CC1CC(C)C(=O)C1=O (stereo not given)	inactive
COc1ccccc1Oc1c(NS(=O)(=O)c2ccc(C(C)(C)C)cc2)nc(-c2ncccn2)nc1OCCO	inactive
CC(=O)N/N=C/c1ccc([N+](=O)[O-])o1	inactive
N#CCCN(CCO)CCO	inactive
CC(C)c1nc(CN(C)C(=O)N[C@H](C(=O)N[C@@H](Cc2ccccc2)C[C@H](O)[C@H](Cc2ccccc2)NC(=O)OCc2cncs2)C(C)C)cs1	26.6 µM (active)
CCn1cc(C(=O)O)c(=O)c2cc(F)c(N3CCNCC3)cc21	inactive
CC(=O)Nc1cc(S(=O)(=O)O)cc2cc(S(=O)(=O)O)c(N=Nc3ccccc3)c(O)c12	inactive
CCOC(C)=O	inactive
O=C(OC(=O)c1ccccc1)c1ccccc1	inactive
CCCCN1CCCC1C(=O)Nc1c(C)cc(C)cc1C (stereo not given)	inactive
CC(C)=CCC/C(C)=C/CC/C(C)=C/CCC(=O)OC/C=C(\C)CCC=C(C)C	inactive
CC(=O)OCC(=O)NCCCOc1cccc(CN2CCCCC2)c1	inactive
COc1ccccc1N1CCN(CCCCNC(=O)c2ccc(-c3ccc(C(C)=O)cc3)cc2)CC1	inactive
CO[C@]1(NC(=O)CSC(F)F)C(=O)N2C(C(=O)O)=C(CSc3nnnn3CCO)CO[C@H]21	inactive
COc1ccc(OC(=O)N(CC(=O)O)Cc2ccc(OCCc3nc(-c4ccccc4)oc3C)cc2)cc1	inactive
NNC(=O)CP(=O)(c1ccccc1)c1ccccc1	inactive
CC1CC(OC(=O)C(O)c2ccccc2)CC(C)(C)N1C (stereo not given)	inactive
c1csc(SSc2cccs2)c1	9.69 µM (active)
Cc1[nH]cnc1CN1CCc2c(c3ccccc3n2C)C1=O	inactive

Compound	Potency
CCCCN(CCN(CCCC)C(=O)N1CCOCC1)C(=O)N1CCOCC1	29.8 µM (active)
CC(=O)c1ccc([N+](=O)[O-])cc1	inactive
CC=C(Cl)Cl	inactive
CCCCCCCC/C=C\CCCCCCCCCCCC(=O)O	inactive
Oc1cccc(O)c1O	inactive
C[C@H]1C[C@H](O)c2ccsc2S1(=O)=O	inactive
CC(C)C=O	inactive
N#[N+]c1ccc2c(S(=O)(=O)[O-])cccc2c1O	inactive
CCCC(=O)C(=O)O	inactive
C[C@H]1c2cccc(O)c2C(O)=C2C(=O)[C@]3(O)C(O)=C(C(N)=O)C(=O)[C@@H](N(C)C)[C@@H]3[C@@H](O)[C@@H]21	inactive
O=C1CCCCCCCCCCOCCCCO1	inactive
CC1(C)O[C@@H]2C[C@H]3[C@@H]4C[C@H](F)C5=CC(=O)C=C[C@]5(C)[C@H]4[C@@H](O)C[C@]3(C)[C@]2(C(=O)CO)O1	inactive
NC(=O)c1ccncc1	inactive
C=CC(=O)OCC1CC2CC1C1CCC(COC(=O)C=C)C21 (stereo not given)	inactive
CC(C)(c1ccccc1)c1ccccc1	inactive
O=C1NCCN1CCO	inactive
CCC(OCCCOC)OC(C)=O (stereo not given)	inactive
CC1(C)S[C@@H]2[C@H](NC(=O)C(c3ccccc3)S(=O)(=O)O)C(=O)N2[C@H]1C(=O)O (stereo not given in full)	inactive
c1ccc2c(c1)CCc1ccccc1N2	inactive
CCCCCCNC(=O)n1cc(F)c(=O)[nH]c1=O	inactive
